Molecules are shown by their SMILES. Records with an inconclusive call do not appear. A number with no mark means an inactive call. The source made the active and inactive calls. Calls follow the shape of the dose curve; as a rule, active = well fitted activation curve with a large enough effect in the repeat runs; inconclusive = weak or mixed curves; inactive = flat fitted curve, though single readings scatter.
% is scaled to controls: 0 for no effect and ±100 for the full control effect; potency is read from the fitted curve at half-maximal effect.
Also: nearly all actives have a fitted effect of over 45% in size.

The nature of the first test: A CellTox Green Cytotoxicity Assay to monitor cytotoxicity in HEK293 cells - 24 hour (AID 1224875). Conditions: CellTox Green fluorescence; series mostly up to 76.8 µM; activity change: at the top concentration. In a few lines:
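Fluorescence from a DNA-binding dye excluded by viable cells was measured repeatedly in the same HEK293 wells (600 cells/well) during continuous compound exposure at 37 C. Each assay gives one read point: 0, 8, 16, 24, 32 or 40 h.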
Consider `CC1=NC(C)OC1C` (configuration not stated), for which the “activity change” value is 6.93%.
For `CCCC(c1cc(C(C)(C)C)c(O)cc1C)c1cc(C(C)(C)C)c(O)cc1C`, the Potency was 55.6 µM (active).
`CCCCCCCCn1sc(Cl)c(Cl)c1=O`: the Potency was 1.1 µM (active).
As to `CSc1ccc(/C=C2/C(C)=C(CC(=O)O)c3cc(F)ccc32)cc1`, the “activity change” value is -3.32% [at 35.3 µM, hits give high values].
Still for that read-out and setting: the same measure for `C/C=C(\C)C(=O)OCc1ccccc1`: 15%.
For `CCOC(=O)O[C@H](C)OC(=O)c1ccc2c(c1)cc(C(=O)NC1CCN(C(C)C)CC1)n2Cc1cc(-c2ccc(Cl)s2)on1`, the Potency is 20.4 µM (active).
`O=c1[nH]cnc2nc[nH]c12`: the “activity change” value is -20.6% [at 35.3 µM, hits give high values].
As for `C[C@]12CCC(=O)C=C1CC[C@@H]1[C@@H]2[C@@H](O)C[C@@]2(C)[C@H]1CC[C@]2(O)C(=O)COC(=O)CCC(=O)O`, the “activity change” value was 3.29% [at 35.3 µM, hits give high values].
Turning to `NC(=O)CC[C@@H]1NC(=O)[C@H](Cc2ccccc2)NC(=O)[C@H](Cc2ccc(O)cc2)NC(=O)CCSSC[C@@H](C(=O)N2CCC[C@H]2C(=O)N[C@@H](CCCN=C(N)N)C(=O)NCC(N)=O)NC(=O)[C@H](CC(N)=O)NC1=O`, the “activity change” value is -4.71% [at 35.3 µM, hits give high values].
With `COC(=O)C1=C(C)NC(C)=C(C(=O)OCC(C)C)C1c1ccccc1[N+](=O)[O-]` (configuration not stated), the “activity change” value is -2.68% [at 35.3 µM, hits give high values].
Consider `[Cl][Au]([Cl])[Cl]`, for which the Potency was 21.9 µM (active).
As to `OCCCCCCCCCCCCBr`, the “activity change” value is 0.0977%.
Same read-out and setting: the same measure for `CC(C)=CCOc1ccc(/C=C/C(=O)c2ccc(OCC=C(C)C)cc2OCC(=O)O)cc1`: -1.16% [at 35.3 µM, hits give high values]; for `CSc1ccc(C(=O)c2[nH]c(=O)[nH]c2C)cc1`: -1.44% [at 35.3 µM, hits give high values].
As for `CC(C)(C)c1ccc(C(=O)CCCN2CCC(OC(c3ccccc3)c3ccccc3)CC2)cc1`, the Potency is 21.3 µM (active).
`CCC(C)Nc1ccc(NC(C)CC)cc1` (configuration not stated): the Potency was 17.7 µM (active).
Turning to `O=[N+]([O-])c1ccccc1Nc1ccccc1`, the “activity change” value is -0.367%.
With `Clc1ccc2nsnc2c1NC1=NCCN1`, the “activity change” value is -18.8% [at 35.3 µM, hits give high values].
For `CCCCc1oc2ccc(NS(C)(=O)=O)cc2c1C(=O)c1ccc(OCCCN(CCCC)CCCC)cc1`, the Potency is 19 µM (active).
As to `NNC(=O)c1cccc(C(=O)NN)c1`, the “activity change” value is -9.22%.
Same read-out and setting: the same measure for `CCCCCCCCCCCCCCCS(=O)(=O)Oc1ccccc1`: 12% [at 35.3 µM, hits give high values]; for `CCC(C)(C)C1CCCCC1OC(C)=O` (configuration not stated): 10%.
For the compound `CCCCCCC[N+](CC)(CC)CCCCc1ccc(Cl)cc1`, the “activity change” value was 29.7% [at 35.3 µM, hits give high values].
Still for that read-out and setting: in the case of `CCCCCOC(=O)CCCC` it was 4.86%.
Consider `OCCN(CCO)c1nc(N2CCCCC2)c2nc(N(CCO)CCO)nc(N3CCCCC3)c2n1`, for which the Potency is 21.3 µM (active).
For `Cc1cccc(S(=O)(=O)O)c1C`, the “activity change” value is -13.9%.
For the compound `COc1cc(/C=C/C(=O)O[C@H]2CC[C@]34C[C@]35CC[C@]3(C)[C@@H]([C@H](C)CCC=C(C)C)CC[C@@]3(C)[C@@H]5CC[C@H]4C2(C)C)ccc1O`, the “activity change” value was -18.4% [at 35.3 µM, hits give high values].
In the case of `CCCCCCCCCCn1cc[n+](CCCCCCCCCC)c1C`, the Potency is 17.4 µM (active).
As to `Clc1ccc(C(Cn2ccnc2)OCc2ccc(Sc3ccccc3)cc2)c(Cl)c1` (configuration not stated), the “activity change” value was -1.94% [at 35.3 µM, hits give high values].
Regarding `Cc1cc(N)c(S(=O)(=O)O)cc1Cl`, the “activity change” value is -2.39%.
On the same count and under the same terms, the same measure for `CC(C)(C)c1ccc(C(=O)O)cc1`: -1.63%; for `CCCCCCCCCCC=O`: 2.53%; for `CC(C)C(C)(C)C(C)(C)C(C)(C)S`: -6.77%.
On the same count and under the same terms, in the case of `Oc1cccc2cc3cccc(O)c3c(O)c12` it was -8.5%; in that of `CC(=O)OCC(C)OC(C)=O` (configuration not stated), -10.8%; in that of `c1ccc(CSCc2ccccc2)cc1`, 13.4%.

The nature of the next test: A CellTox Green Cytotoxicity Assay to monitor cytotoxicity in HepG2 cells - 16 hour (AID 1224876). Conditions: CellTox Green fluorescence; series mostly up to 76.8 µM; cytotoxicity increase: at the top concentration. In a few lines:
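Real-time cytotoxicity: fluorescence of a cell-impermeant cyanine dye binding DNA of dead HepG2 cells, measured repeatedly (0–40 h) during compound exposure at 37 C. Cells seeded 600/well with reagent, dosed after 5 h.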
On to `CC1=NC(C)OC1C` (configuration not stated), for which the “cytotoxicity increase” value is -0.934%.
Turning to `CCCC(c1cc(C(C)(C)C)c(O)cc1C)c1cc(C(C)(C)C)c(O)cc1C`, the Potency is 44.2 µM (active).
On the same count and under the same terms, in the case of `CCCCCCCCn1sc(Cl)c(Cl)c1=O` it was 7.76 µM (active).
As to `CSc1ccc(/C=C2/C(C)=C(CC(=O)O)c3cc(F)ccc32)cc1`, the “cytotoxicity increase” value was 0.0595% [at 35.3 µM].
As to `C/C=C(\C)C(=O)OCc1ccccc1`, the “cytotoxicity increase” value is 3.6%.
Turning to `CCOC(=O)O[C@H](C)OC(=O)c1ccc2c(c1)cc(C(=O)NC1CCN(C(C)C)CC1)n2Cc1cc(-c2ccc(Cl)s2)on1`, the Potency was 11.5 µM (active).
Regarding `O=c1[nH]cnc2nc[nH]c12`, the “cytotoxicity increase” value was -0.167% [at 35.3 µM].
On the same count and under the same terms, the same measure for `C[C@]12CCC(=O)C=C1CC[C@@H]1[C@@H]2[C@@H](O)C[C@@]2(C)[C@H]1CC[C@]2(O)C(=O)COC(=O)CCC(=O)O`: -15.1% [at 35.3 µM]; for `NC(=O)CC[C@@H]1NC(=O)[C@H](Cc2ccccc2)NC(=O)[C@H](Cc2ccc(O)cc2)NC(=O)CCSSC[C@@H](C(=O)N2CCC[C@H]2C(=O)N[C@@H](CCCN=C(N)N)C(=O)NCC(N)=O)NC(=O)[C@H](CC(N)=O)NC1=O`: -7.76% [at 35.3 µM].
Consider `COC(=O)C1=C(C)NC(C)=C(C(=O)OCC(C)C)C1c1ccccc1[N+](=O)[O-]` (configuration not stated), for which the “cytotoxicity increase” value was 0.248% [at 35.3 µM].
Regarding `[Cl][Au]([Cl])[Cl]`, the Potency was 21.9 µM (active).
With `OCCCCCCCCCCCCBr`, the “cytotoxicity increase” value was 6.45%.
On the same count and under the same terms, the same measure for `CC(C)=CCOc1ccc(/C=C/C(=O)c2ccc(OCC=C(C)C)cc2OCC(=O)O)cc1`: -7.2% [at 35.3 µM]; for `CSc1ccc(C(=O)c2[nH]c(=O)[nH]c2C)cc1`: -3.02% [at 35.3 µM].
As to `CC(C)(C)c1ccc(C(=O)CCCN2CCC(OC(c3ccccc3)c3ccccc3)CC2)cc1`, the Potency was 23.9 µM (active).
The same measure, in the same setting: the same measure for `CCC(C)Nc1ccc(NC(C)CC)cc1` (configuration not stated): 35.3 µM (active).
In the case of `O=[N+]([O-])c1ccccc1Nc1ccccc1`, the “cytotoxicity increase” value is 4.37%.
Still for that read-out and setting: in the case of `Clc1ccc2nsnc2c1NC1=NCCN1` it was -1.14% [at 35.3 µM].
For the compound `CCCCc1oc2ccc(NS(C)(=O)=O)cc2c1C(=O)c1ccc(OCCCN(CCCC)CCCC)cc1`, the Potency was 21.3 µM (active).
As for `NNC(=O)c1cccc(C(=O)NN)c1`, the “cytotoxicity increase” value was -5.05%.
The same measure, in the same setting: the same measure for `CCCCCCCCCCCCCCCS(=O)(=O)Oc1ccccc1`: -10.1% [at 35.3 µM]; for `CCC(C)(C)C1CCCCC1OC(C)=O` (configuration not stated): 4.86%.
`CCCCCCC[N+](CC)(CC)CCCCc1ccc(Cl)cc1`: the Potency is 26.8 µM (active).
For the compound `CCCCCOC(=O)CCCC`, the “cytotoxicity increase” value was -14.1%.
With `OCCN(CCO)c1nc(N2CCCCC2)c2nc(N(CCO)CCO)nc(N3CCCCC3)c2n1`, the Potency is 23.9 µM (active).
As to `Cc1cccc(S(=O)(=O)O)c1C`, the “cytotoxicity increase” value was 0.137%.
Consider `COc1cc(/C=C/C(=O)O[C@H]2CC[C@]34C[C@]35CC[C@]3(C)[C@@H]([C@H](C)CCC=C(C)C)CC[C@@]3(C)[C@@H]5CC[C@H]4C2(C)C)ccc1O`, for which the “cytotoxicity increase” value is 7.47% [at 35.3 µM].
Regarding `CCCCCCCCCCn1cc[n+](CCCCCCCCCC)c1C`, the Potency is 21.9 µM (active).
Turning to `Clc1ccc(C(Cn2ccnc2)OCc2ccc(Sc3ccccc3)cc2)c(Cl)c1` (configuration not stated), the “cytotoxicity increase” value is -1.22% [at 35.3 µM].
`Cc1cc(N)c(S(=O)(=O)O)cc1Cl`: the “cytotoxicity increase” value was 9.38%.
On to `CC(C)(C)c1ccc(C(=O)O)cc1`, for which the “cytotoxicity increase” value was 11.5%.
Still for that read-out and setting: the same measure for `CCCCCCCCCCC=O`: -8.1%.
The same measure, in the same setting: in the case of `CC(C)C(C)(C)C(C)(C)C(C)(C)S` it was -4.28%.
On to `Oc1cccc2cc3cccc(O)c3c(O)c12`, for which the “cytotoxicity increase” value was -8.49%.
Still for that read-out and setting: in the case of `CC(=O)OCC(C)OC(C)=O` (configuration not stated) it was -8.73%; in that of `c1ccc(CSCc2ccccc2)cc1`, 0.371%.

The record behind these values is PubChem BioAssay (Tox21).
